11 compounds from PubChem BioAssay (NCATS) can be followed below.

The target of experiment [1] is Peroxisome proliferator-activated receptor gamma (Homo sapiens) (UniProt P37231). Nature of the experiment: qHTS assay for small molecule agonists of peroxisome proliferator-activated receptor gamma signaling (AID 588536; active means well fitted curve in the direction sought with a large enough effect in the signal ratio, with a control signal flat, not every such curve was filed as active; the % refers to the signal ratio;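 further: 0% = DMSO basal wells and 100% = rosiglitazone at 2 µM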). The method, boiled down:
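PPAR-gamma-UAS-bla HEK293 cells in medium with 1% charcoal/dextran-treated FBS were exposed to compounds for 16 h at 37 C. Beta-lactamase activity was read with CCF4 substrate (405 nm excitation, 460/530 nm emission).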
In general terms: In qHTS, concentration-response curves come from the screen itself.

Experiment [2] concerns the target Vitamin D3 receptor (Homo sapiens) (UniProt P11473). Nature of the experiment: qHTS assay for small molecule antagonists of vitamin D receptor signaling (AID 588541; calls by dose curve;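 further: receptor activated by calcitriol during compound treatment; series mostly up to about 77 µM; on the % scale 0 is the no-effect control and ±100 the full control effect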). The essentials: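 VDR-UAS-bla HEK293T cells (2000/well, 2% charcoal-stripped FBS) were treated with titrated compounds plus 1-alpha,25-dihydroxyvitamin D3 (50 nM or 3 nM final) for 16 h at 37 C. CCF4 beta-lactamase fluorescence was read; Hill fits gave IC50.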

Experiment [3] has the same target. The experiment in a line: qHTS assay for small molecule agonists of vitamin D receptor signaling (AID 588543; calls by dose curve;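 further: 0% = DMSO basal and 100% = reference agonist control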). The method, boiled down:
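Agonist-mode beta-lactamase reporter: HEK293T VDR-UAS-bla cells in charcoal-stripped 2% FBS, compound series 16 h 37 C, CCF4 2 h RT. EC50 from Hill fit, scaled against DMSO and 50 nM calcitriol control.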

The nature of experiment [4]: qHTS assay for small molecule agonists of retinoid X receptor alpha signaling (AID 588544; calls by dose curve). The conditions noted are these: HEK293T RXRa-UAS-bla, beta-lactamase reporter, 18 h; 530 nm emission.
Experiment [5] has as its target Retinoic acid receptor RXR-alpha (Homo sapiens) (UniProt P19793). The description is as above.
Experiment [6] has as its target Thyroid hormone receptor beta (Homo sapiens) (UniProt P10828). Nature of the experiment: qHTS assay for small molecule agonists of thyroid hormone receptor beta signaling (AID 588545; calls by dose curve;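 further: 0% = DMSO only and 100% = 10 nM T3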). The essentials: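 Beta-lactamase reporter activity under TR response element control is measured in HEK 293 cells after 18 hrs compound exposure. Signal is ratiometric CCF4 fluorescence, 460/530 nm.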

The nature of experiment [7]: qHTS assay for small molecule antagonists of retinoid X receptor alpha signaling (AID 588546; active means well fitted inhibition curve with a large enough effect in the signal ratio, with a control signal flat, not every such curve was filed as active; the % refers to the signal ratio;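 further: cells stimulated with 9-cis-retinoic acid as agonist; on the % scale 0 is the no-effect control and ±100 the full control effect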). Conditions: HEK293T RXRa-UAS-bla, beta-lactamase ratio, antagonist mode; measured here: W530 green channel, cytotoxicity proxy. The essentials: (§1)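 Beta-lactamase reporter inhibition, read as CCF4 fluorescence ratio (ex 405, em 460/530 nm) after 2 h at RT. HEK293T UAS-bla cells, 2500/well, were stimulated with 9-cis-RA at 500 or 100 nM final alongside test compound for 18 h at 37 C.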

Experiment [8] addresses Retinoic acid receptor RXR-alpha (Homo sapiens) (UniProt P19793). The experiment is described as above. The conditions noted are these: HEK293T RXRa-UAS-bla, beta-lactamase ratio, antagonist mode. The essentials: as §1
For experiment [9], the target named is Voltage-gated inwardly rectifying potassium channel KCNH2 (Homo sapiens) (UniProt Q12809). The experiment in a line: qHTS Assay for Small Molecule Inhibitors of the Human hERG Channel Activity (AID 588834).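 Further: lower thallium flux fluorescence means stronger hERG block; nearly all actives have a fitted effect of over 50% in size.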 Further: potency means the concentration at half of the fitted maximal effect. The essentials: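 Kinetic FDSS fluorescence; U2OS + hERG BacMam (~100 virus particles/cell); FluxOR Tl+ flux; ~10 min cpd; AC50 (Hill).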
Voltage-gated inwardly rectifying potassium channel KCNH2 (Homo sapiens), sequence (Q12809 whole entry, looked up): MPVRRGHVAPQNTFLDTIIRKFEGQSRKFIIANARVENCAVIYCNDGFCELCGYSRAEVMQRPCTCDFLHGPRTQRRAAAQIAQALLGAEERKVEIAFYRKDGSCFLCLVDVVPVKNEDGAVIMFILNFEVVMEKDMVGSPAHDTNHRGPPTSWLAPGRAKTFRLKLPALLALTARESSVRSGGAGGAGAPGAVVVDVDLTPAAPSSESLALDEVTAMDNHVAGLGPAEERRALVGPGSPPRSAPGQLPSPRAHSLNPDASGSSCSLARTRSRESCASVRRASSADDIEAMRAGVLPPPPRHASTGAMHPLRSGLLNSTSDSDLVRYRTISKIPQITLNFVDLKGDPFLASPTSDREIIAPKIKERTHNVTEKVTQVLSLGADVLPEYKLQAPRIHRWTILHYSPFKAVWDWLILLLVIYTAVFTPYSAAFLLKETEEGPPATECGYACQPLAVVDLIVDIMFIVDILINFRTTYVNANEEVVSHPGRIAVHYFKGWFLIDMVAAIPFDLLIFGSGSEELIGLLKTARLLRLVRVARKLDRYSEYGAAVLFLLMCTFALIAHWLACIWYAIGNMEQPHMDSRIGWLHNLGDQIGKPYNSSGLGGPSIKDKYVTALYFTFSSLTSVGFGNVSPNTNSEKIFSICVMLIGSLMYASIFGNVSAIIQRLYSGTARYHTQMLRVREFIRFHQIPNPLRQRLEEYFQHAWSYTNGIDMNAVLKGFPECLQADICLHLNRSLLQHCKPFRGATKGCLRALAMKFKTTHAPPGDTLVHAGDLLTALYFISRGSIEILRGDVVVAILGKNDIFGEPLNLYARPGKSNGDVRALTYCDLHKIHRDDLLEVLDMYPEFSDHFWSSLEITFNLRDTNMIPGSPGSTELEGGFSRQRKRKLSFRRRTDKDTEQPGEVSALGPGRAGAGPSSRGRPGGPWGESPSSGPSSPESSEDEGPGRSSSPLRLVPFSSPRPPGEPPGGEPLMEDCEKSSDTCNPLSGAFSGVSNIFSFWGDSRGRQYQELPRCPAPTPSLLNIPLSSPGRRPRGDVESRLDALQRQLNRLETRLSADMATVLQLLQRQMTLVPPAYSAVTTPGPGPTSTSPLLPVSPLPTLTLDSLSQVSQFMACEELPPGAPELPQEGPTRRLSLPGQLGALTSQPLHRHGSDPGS
Experiment [10] concerns the target Luciferin 4-monooxygenase (Photinus pyralis) (UniProt P08659). Nature of the experiment: Biochemical firefly luciferase enzyme assay for NPC (AID 624030).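 Further: purified P. pyralis luciferase at 10 nM with luciferin and ATP substrate; series mostly up to about 59 µM; 0% = DMSO and -100% = full luciferase inhibition by PTC124 control; nearly all actives have a fitted effect of over 70% in size.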 The method, boiled down: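 Counter-screen for direct inhibition of the luciferase enzyme by approved-drug library compounds, run at 10 nM enzyme in 50 mM Tris acetate (final). Luminescence was read within 5 min of enzyme-buffer addition and normalized to PTC124 versus DMSO (0%).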

The nature of experiment [11]: S16 Schwann cell viability assay (CellTiter-Glo assay) (AID 624031). Further: nearly all actives have a fitted effect of over 70% in size. Further: potency means the concentration at half of the fitted maximal effect. The method, boiled down: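 Native S16 Schwann cells (rat), serum-containing medium, overnight attachment then 24 h drug exposure at 37 °C/5% CO2. CellTiter-Glo ATP signal; normalized to cell-free and vehicle wells.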
A short description of experiment [12]: S16 Schwann cell PMP22 intronic element firefly luciferase assay (AID 624032). Further: nearly all actives have a fitted effect of over 30% in size. Further: potency means the concentration at half of the fitted maximal effect. The essentials:
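Rat S16 Schwann cells stably carrying a PMP22 intronic element-driven Fluc reporter were seeded overnight, then exposed to compounds for 24 h at 37 °C. Luminescence was normalized to PTC124 (positive control) and DMSO (0% activity).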

Experiment [13] can be described thus: S16 Schwann cell PMP22 intronic element beta-lactamase assay (AID 624044; calls by dose curve;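 further: 0% = DMSO and -100% = potassium clavulanate positive control; nearly all actives have a fitted effect of over 15% in size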). The essentials: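 Rat S16 Schwann cells with beta-Lac driven by a PMP22 intronic element, compound-treated 24 h at 37 °C. LiveBLAzer FRET B/G read: 460 nm normalized to potassium clavulanate vs DMSO; 535 nm FRET as viability; concentration-effect curves classified.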
Experiment [14] concerns the target Peroxisome proliferator-activated receptor gamma (Homo sapiens) (UniProt P37231). Nature of the experiment: qHTS assay for small molecule antagonists of peroxisome proliferator-activated receptor gamma signaling (AID 588537; active means well fitted inhibition curve with a large enough effect in the signal ratio, with a control signal flat, not every such curve was filed as active; the % refers to the signal ratio; further: potency means the concentration at half of the fitted maximal effect). The method, boiled down:
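We seeded GeneBLAzer HEK293 reporter cells at 3000 per well, allowed 6-6.5 h attachment at 37 C, then co-treated with test compound titrations and 50 nM rosiglitazone overnight (16 h). Inhibition was quantified from 460/530 nm emission ratios.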

Experiment [15] addresses Thyroid hormone receptor beta (Homo sapiens) (UniProt P10828). Nature of the experiment: qHTS assay for small molecule antagonists of thyroid hormone receptor beta signaling (AID 588547; active means well fitted inhibition curve with a large enough effect in the signal ratio, with a control signal flat, not every such curve was filed as active; the % refers to the signal ratio;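 further: cells stimulated with 0.4 nM T3 agonist during compound exposure; series mostly up to about 77 µM; on the % scale 0 is the no-effect control and ±100 the full control effect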). Conditions: TR-UAS-bla HEK293, beta-lactamase ratio, antagonist mode, 18 h. The method, boiled down:
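TR-UAS-bla GripTite HEK293 cells in 2% charcoal/dextran FBS medium were preincubated 4 h at 37 C, given compound (0.59 nM to 92 uM) plus 0.4 nM T3 (final) for 18 h, then CCF4 for 2 h at RT; Hill fit gave IC50.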

Experiment [16] addresses Glutaminase kidney isoform, mitochondrial (Homo sapiens) (UniProt O94925). The experiment in a line: qHTS for Inhibitors of Glutaminase (GLS): LOPAC Validation (AID 624146).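 Further: glutamate product detected by oxidase and peroxidase coupled Amplex red fluorescence gain; series mostly up to about 46 µM; on the % scale 0 is the no-effect control and ±100 the full control effect; nearly all actives have a fitted effect of over 60% in size.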 The method, boiled down: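 Glutamate formation by hKGA was monitored fluorometrically using coupled glutamate oxidase, HRP and Amplex Red. Substrate was added as 1 mM L-glutamine solution; incubation was 30 min at RT after an initial read.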

For experiment [17], the target named is Glucagon-like peptide 1 receptor (Homo sapiens) (UniProt P43220). Nature of the experiment: qHTS of GLP-1 Receptor Agonists: LOPAC Validation (AID 624148).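 Further: 0% is about no effect; higher luminescence signal means agonism.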 The method, boiled down: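 HEK293 cells stably co-expressing a cAMP-responsive luciferase reporter and a hypersensitive GLP-1R were plated 12 h at 37 °C and exposed to compounds for 4-6 hr at 37 °C, 5% CO2. Luminescence was read 12 min after adding detection reagent.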
Glucagon-like peptide 1 receptor (Homo sapiens), sequence (P43220 whole entry, looked up): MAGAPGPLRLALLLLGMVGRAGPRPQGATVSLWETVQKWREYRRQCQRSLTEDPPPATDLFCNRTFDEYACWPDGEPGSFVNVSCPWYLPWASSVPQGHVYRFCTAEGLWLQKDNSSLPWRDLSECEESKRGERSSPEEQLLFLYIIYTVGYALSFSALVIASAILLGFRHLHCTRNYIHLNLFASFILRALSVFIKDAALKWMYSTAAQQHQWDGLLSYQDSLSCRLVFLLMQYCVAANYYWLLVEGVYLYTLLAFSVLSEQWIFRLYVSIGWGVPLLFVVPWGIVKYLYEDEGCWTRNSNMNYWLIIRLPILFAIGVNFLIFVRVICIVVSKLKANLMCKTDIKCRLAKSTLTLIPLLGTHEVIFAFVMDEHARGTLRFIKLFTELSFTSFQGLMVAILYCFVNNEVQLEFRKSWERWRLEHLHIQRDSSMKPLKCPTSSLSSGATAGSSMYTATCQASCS

The nature of experiment [18]: qHTS of Nrf2 Activators: LOPAC Validation (AID 624149). Further: 0% is about no effect. The method, boiled down:
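AREc32_Fluc cells, 1000/well in OPTI-MEM with 5% FBS, grown overnight, then exposed to compounds for 24 hr at 37 deg C, 5% CO2. ARE-driven firefly luciferase read by Steady-Glo luminescence after 30 min at RT.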

Experiment [19] is described as follows: HTS Assay for Allosteric Antagonists of the Human D2 Dopamine Receptor: Hit Validation in HTRF (AID 624455).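 Further: stable D1 dopamine receptor cell line scored for blocking the D1 response; on the % scale 0 is the no-effect control and ±100 the full control effect.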 The method, boiled down: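 Hit validation in cells stably expressing the D1 dopamine receptor, run in HTRF format. Compounds were tested for their ability to inhibit the D1-mediated response.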
(In general: TR-FRET usually uses a lanthanide donor and a delayed reading to cut background.)

Each structure is given as a SMILES string. Records with an inconclusive call do not appear. A structure can be active in one record and inactive in another. Active and inactive are the calls of the source. Unless noted, the call rests on the fitted dose curve; in most records, active means well fitted curve in the direction sought with a large enough effect; inconclusive means small, poorly fitted or top-dose-only effect, or another doubt; inactive means no such curve, though single readings can be large; an effect the other way counts as inactive or inconclusive.

Thyroid hormone receptor beta (Homo sapiens), sequence (P10828 whole entry, looked up): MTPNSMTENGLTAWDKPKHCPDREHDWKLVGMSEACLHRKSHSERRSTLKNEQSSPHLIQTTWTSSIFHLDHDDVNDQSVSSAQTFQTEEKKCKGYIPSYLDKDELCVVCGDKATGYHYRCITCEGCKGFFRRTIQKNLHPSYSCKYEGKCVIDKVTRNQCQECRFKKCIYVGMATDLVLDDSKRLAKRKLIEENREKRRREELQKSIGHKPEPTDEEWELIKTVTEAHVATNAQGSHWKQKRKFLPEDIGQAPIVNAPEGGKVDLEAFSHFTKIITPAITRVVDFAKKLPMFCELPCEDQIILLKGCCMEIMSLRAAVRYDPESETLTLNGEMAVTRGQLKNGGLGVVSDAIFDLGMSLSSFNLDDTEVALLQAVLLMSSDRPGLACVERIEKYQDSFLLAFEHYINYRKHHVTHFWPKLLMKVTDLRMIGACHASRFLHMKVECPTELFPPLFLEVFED
Vitamin D3 receptor (Homo sapiens), sequence (P11473 whole entry, looked up): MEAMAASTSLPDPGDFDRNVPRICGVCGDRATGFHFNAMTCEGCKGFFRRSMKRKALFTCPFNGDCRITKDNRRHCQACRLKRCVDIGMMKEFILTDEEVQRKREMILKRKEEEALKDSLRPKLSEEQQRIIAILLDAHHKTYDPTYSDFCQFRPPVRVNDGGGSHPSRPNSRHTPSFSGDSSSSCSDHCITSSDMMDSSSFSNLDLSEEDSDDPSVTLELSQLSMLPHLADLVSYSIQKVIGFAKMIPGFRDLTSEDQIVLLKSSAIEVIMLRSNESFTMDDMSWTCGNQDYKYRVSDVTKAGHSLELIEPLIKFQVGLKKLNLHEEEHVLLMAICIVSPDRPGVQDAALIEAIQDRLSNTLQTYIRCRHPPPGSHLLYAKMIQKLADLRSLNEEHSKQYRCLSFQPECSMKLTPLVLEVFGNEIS
Peroxisome proliferator-activated receptor gamma (Homo sapiens), sequence (P37231 whole entry, looked up): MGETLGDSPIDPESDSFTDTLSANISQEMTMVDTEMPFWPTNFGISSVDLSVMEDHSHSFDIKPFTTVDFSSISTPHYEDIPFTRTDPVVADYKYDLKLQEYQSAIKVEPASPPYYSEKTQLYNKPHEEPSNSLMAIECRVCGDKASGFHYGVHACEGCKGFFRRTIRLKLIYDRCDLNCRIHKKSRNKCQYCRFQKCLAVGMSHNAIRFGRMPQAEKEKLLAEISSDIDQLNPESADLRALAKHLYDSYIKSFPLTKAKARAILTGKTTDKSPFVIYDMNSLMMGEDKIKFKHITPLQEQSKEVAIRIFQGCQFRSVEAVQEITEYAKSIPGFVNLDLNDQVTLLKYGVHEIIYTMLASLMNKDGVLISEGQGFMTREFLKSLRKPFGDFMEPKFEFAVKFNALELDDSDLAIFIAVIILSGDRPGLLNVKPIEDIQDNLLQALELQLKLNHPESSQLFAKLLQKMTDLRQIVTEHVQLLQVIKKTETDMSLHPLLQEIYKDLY
Retinoic acid receptor RXR-alpha (Homo sapiens), sequence (P19793 whole entry, looked up): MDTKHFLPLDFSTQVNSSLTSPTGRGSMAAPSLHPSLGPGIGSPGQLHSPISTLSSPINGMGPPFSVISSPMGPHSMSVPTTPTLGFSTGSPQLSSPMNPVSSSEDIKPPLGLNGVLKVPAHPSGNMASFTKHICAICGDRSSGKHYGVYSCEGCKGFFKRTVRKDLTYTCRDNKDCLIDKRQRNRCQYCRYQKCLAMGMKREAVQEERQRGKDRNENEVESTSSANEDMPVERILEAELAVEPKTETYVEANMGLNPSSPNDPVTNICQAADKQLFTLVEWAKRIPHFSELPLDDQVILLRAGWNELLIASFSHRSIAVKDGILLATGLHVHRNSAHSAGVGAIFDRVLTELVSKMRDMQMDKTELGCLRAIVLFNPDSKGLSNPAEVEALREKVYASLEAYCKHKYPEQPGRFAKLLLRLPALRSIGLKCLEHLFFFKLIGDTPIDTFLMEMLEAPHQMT
Luciferin 4-monooxygenase (Photinus pyralis), sequence (P08659 whole entry, looked up): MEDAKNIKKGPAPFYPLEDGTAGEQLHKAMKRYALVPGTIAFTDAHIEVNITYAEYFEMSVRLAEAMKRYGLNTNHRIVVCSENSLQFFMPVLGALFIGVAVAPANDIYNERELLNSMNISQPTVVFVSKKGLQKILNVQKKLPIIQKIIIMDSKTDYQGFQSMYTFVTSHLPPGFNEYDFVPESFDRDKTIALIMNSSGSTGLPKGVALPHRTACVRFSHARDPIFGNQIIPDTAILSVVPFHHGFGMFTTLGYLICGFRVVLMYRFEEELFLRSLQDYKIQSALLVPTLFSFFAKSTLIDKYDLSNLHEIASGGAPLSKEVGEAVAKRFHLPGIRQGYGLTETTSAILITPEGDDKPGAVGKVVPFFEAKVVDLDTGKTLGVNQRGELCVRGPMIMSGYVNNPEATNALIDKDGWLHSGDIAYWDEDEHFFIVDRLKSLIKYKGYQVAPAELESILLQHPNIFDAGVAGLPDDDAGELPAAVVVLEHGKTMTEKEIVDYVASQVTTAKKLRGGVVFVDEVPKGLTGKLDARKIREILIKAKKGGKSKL
Glutaminase kidney isoform, mitochondrial (Homo sapiens), sequence (O94925 whole entry, looked up, canonical isoform): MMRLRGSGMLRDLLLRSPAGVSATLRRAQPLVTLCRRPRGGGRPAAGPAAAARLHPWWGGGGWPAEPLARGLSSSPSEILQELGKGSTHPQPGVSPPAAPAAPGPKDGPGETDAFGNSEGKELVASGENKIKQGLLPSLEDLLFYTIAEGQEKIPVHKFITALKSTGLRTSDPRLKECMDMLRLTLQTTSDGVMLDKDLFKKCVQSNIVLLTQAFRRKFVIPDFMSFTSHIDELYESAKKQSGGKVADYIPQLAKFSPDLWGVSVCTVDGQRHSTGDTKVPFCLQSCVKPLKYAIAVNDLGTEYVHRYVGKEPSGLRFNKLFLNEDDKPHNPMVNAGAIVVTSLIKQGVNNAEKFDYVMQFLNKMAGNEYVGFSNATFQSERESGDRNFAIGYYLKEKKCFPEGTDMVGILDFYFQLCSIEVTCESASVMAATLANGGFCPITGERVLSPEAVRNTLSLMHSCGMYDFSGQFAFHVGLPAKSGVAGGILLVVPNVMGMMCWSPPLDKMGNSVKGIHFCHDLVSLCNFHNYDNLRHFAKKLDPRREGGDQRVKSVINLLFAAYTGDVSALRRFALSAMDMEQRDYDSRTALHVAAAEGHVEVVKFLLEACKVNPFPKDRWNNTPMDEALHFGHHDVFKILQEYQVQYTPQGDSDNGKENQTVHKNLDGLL

For the compound `Clc1ccccc1Cl`, the call in experiment [1], in experiment [3] and in [6] was inactive. For the same compound, the Potency entry in experiment [2], in experiment [5], in [9], in experiment [10], in experiment [11] and in experiment [12] was “inactive” each time. In experiment [13], the Potency entry was “inactive”. For the same compound, the max response is -11.2% in experiment [4], 5.72% in [7] and 14.3% (inactive) in [8].
For `C[C@H]1CCC[C@H](O)CCCCCc2cc(O)cc(O)c2C(=O)O1`, in experiment [1], the call was inactive. Further, the Potency entry in experiment [14], in experiment [5], in experiment [10], in experiment [11] and in [13] was “inactive” throughout. Moreover, the max response in experiment [4] is 13%; in experiment [7] it was 7.61%; in [8], -34.3% (inactive).
On to `S=C=S`, for which the call in [1], in [3] and in [6] was inactive. Further, the Potency result in experiment [2], in experiment [5], in [9], in experiment [10], in experiment [11] and in [12] was “inactive” in each case. For the same compound, the Potency result in [13] was “inactive”. Also, the max response in experiment [4] is -8.91%; in experiment [7] it was -8.84%; in experiment [8] it was 10.2% (inactive). For the same compound, in experiment [15], the activity change % (negative = inhibition) is 5.87% (inactive).
`COCC(C)N(C(=O)CCl)c1c(C)csc1C` (configuration not stated): the Potency in [14] was 39.8 µM (active). Also, the result in [3] and in experiment [6] was inactive. Besides, the Potency entry in [9], in [10], in [11] and in experiment [12] was “inactive” throughout.
For `C[C@H]1CC[C@@H]2[C@@H](C)[C@H]3[C@H](C[C@H]4[C@@H]5CC=C6CC(O[C@@H]7O[C@H](CO)[C@H](O)[C@H](O[C@@H]8O[C@H](CO)[C@@H](O)[C@H](O)[C@H]8O)[C@H]7O[C@H]7O[C@@H](C)[C@H](O)[C@@H](O)[C@H]7O)CC[C@]6(C)[C@H]5CC[C@]34C)N2C1` (some centres not stated), the Potency result in experiment [14], in experiment [2], in [9] and in experiment [10] was “inactive” in each case. In addition, the result in experiment [3] was inactive. Further, in experiment [12], the Potency is 28.7 µM (active).
As for `O=[N+]([O-])C(Br)(CO)CO`, the call in [1] and in [3] was inactive. The Potency entry in experiment [14] is “inactive”. Besides, the activity change % (negative = inhibition) in experiment [15] is 5.27% (inactive). Further, the Potency in experiment [11] is 28.7 µM (active).
As to `O=C1C[C@@H]2OCC=C3CN4CC[C@]56c7ccccc7N1[C@H]5[C@H]2[C@H]3C[C@H]46`, the outcome in [1] and in [6] was inactive. The Potency entry in experiment [14] is “inactive”. The max response is 7.39% in experiment [7] and -7.88% (inactive) in experiment [8]. Also, the activity change % (negative = inhibition) in [15] was 0.757% (inactive). The Potency in experiment [9] was 14.1 µM (active).
With `O=C(NCNC(=O)NC1C(=O)NC(=O)N1CO)NC1C(=O)NC(=O)N1CO` (configuration not stated), the compound was called inactive in experiment [1] and in [6]. The Potency result in [14], in experiment [5], in experiment [9], in experiment [11] and in experiment [13] was “inactive” throughout. Also, the max response in experiment [4] is 0.0503%; in [7], -13%; in [8], -8.07% (inactive). The activity change % (negative = inhibition) in experiment [15] is -0.544% (inactive).
In the case of `NNC(N)=O`, the compound was classed as inactive in experiment [1], in [3], in experiment [6] and in experiment [17]. Further, the Potency result in experiment [2], in experiment [5], in experiment [9], in experiment [16], in [18] and in experiment [19] was “inactive” each time. Further, the max response in [4] was -3.29%. The activity change % (negative = inhibition) in experiment [15] was -12% (inactive).
On to `COC1=CC(=O)O[C@@H](/C=C/c2ccccc2)C1`, for which the call in experiment [1], in [3] and in [6] was inactive. The Potency result in experiment [14], in experiment [2] and in experiment [9] was “inactive” throughout. The values for the max response in [7] and in [8] were 0.406% and 18.3% (inactive), respectively. Besides, the activity change % (negative = inhibition) in experiment [15] is -5.64% (inactive).
Consider `COc1ccc2c(c1OC)C(=O)OC2C1c2cc3c(cc2CCN1C)OCO3` (configuration not stated), for which the compound was classed as inactive in experiment [1] and in experiment [6]. The Potency result in experiment [14] and in [5] was “inactive” throughout. Besides, the values for the max response in [4], in experiment [7] and in experiment [8] were 0.13%, -2.26% and 20.7% (inactive), respectively. The activity change % (negative = inhibition) in [15] was -14.3% (inactive). Moreover, the Potency in experiment [9] is 15.8 µM (active) and inactive.
